Measurements from PubChem BioAssay AID602475 (National Center for Advancing Translational Sciences (NCATS), 2012).
Results filed as inconclusive are left out. A number with no mark means an inactive call. Activity calls are given as the source filed them. The call rests on the fitted dose curve; in most records, active means well fitted inhibition curve with a large enough effect; inconclusive means small, poorly fitted or top-dose-only effect; inactive means no such curve, though single readings can be large or run the other way.

Target: Luciferin 4-monooxygenase (Photinus pyralis) (UniProt P08659)
Sequence (P08659 whole entry, looked up): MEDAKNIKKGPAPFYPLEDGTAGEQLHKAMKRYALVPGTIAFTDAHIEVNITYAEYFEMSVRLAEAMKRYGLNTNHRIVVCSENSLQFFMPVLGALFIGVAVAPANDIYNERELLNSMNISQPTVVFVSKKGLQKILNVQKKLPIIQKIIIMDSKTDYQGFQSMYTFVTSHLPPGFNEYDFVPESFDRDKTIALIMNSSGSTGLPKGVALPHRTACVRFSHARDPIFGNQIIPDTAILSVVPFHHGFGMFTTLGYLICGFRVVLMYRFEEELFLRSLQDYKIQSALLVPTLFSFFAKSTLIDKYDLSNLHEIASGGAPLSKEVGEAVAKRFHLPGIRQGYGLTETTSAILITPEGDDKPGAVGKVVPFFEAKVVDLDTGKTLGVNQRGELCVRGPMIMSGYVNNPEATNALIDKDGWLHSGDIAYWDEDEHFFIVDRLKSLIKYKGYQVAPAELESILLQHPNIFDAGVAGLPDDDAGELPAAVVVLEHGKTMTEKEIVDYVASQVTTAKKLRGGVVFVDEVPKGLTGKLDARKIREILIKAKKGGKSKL
Test: FLuc inhibitory activity for the follow-up compounds in a biochemical assay with an in-house formulation of detection reagent
Conditions: purified FLuc, luminescence; series mostly up to 25.6 µM; activity change, negative = inhibition: at the top concentration
Excerpt: NCGC Assay Overview: Firefly (Photinus pyralis) luciferase is one of the most commonly used transcriptional reporters. It is considered one of the more dynamically responsive reporters - that is, responsive to changes in reporter transcription - as it requires no post-translational modifications and is enzymatically active directly after protein synthesis (Wood, 1998). With no endogenous expression in mammalian cells and without the requirement of external excitation, it offers very little background signal, thus generally providing excellent signal to background for most assays. Previous profiling work to determine the prevalence of compounds that affect FLuc enzymatic activity (PubChem AID 411) identified that ~3% of the MLSMR library (then at ~72K) inhibited FLuc (Auld et al., 2008). […] Of the compounds identified in this profile that inhibited FLuc, 151 compounds were selected for further analysis, in an effort to better understand their mode of inhibiting FLuc. The assay described here was to determine the activity of the compounds in a FLuc assay that used an in-house formulation of detection reagent.
NCGC Assay Protocol Summary: Reagents: 300mM Tris-HCl, 300mM Trizma base, 300mM MgCl, 1% Triton-X100, 5mM DTT, 500uM Coenzyme A trilithium salt (Sigma #C3019),450uM ATP (Sigma #A7699), 1mM D-luciferin sodium salt monohydrate (Biosynth #L8240); 10nM P. pyralis luciferase (Sigma #L9506) Control compounds used were two known firefly luciferase inhibitors (3-(5-(3-chlorophenyl)-1,2,4-oxadiazol-3-yl)benzoic acid and 5-(2-fluorophenyl)-3-phenyl-1,2,4-oxadiazole), and DMSO. Assay Summary: Six microliters of buffer containing firefly luciferase (final concentrations: 50mM Tris acetate, 10nM P. pyralis luciferase) are dispensed into each well of a Greiner white, solid-bottom 1536-well format plate using a flying reagent dispenser (FRD). These assay plates were then treated with 23nL of compound or DMSO using a Kalypsys pin tool, which allows for delivery of a 12-point intraplate titration of each compound to the assay plate (quantitative HTS), with final compound concentrations ranging from approximately ~25uM to 0.1nM. Three microliters of 3X in-house detection reagent was then delivered by FRD to each well (final concentrations in assay: 300mM Tris-HCl, 300mM Trizma base, 300mM MgCl, 1% Triton-X100, 5mM DTT, 500uM Coenzyme A trilithium salt, 450uM ATP, 1mM D-luciferin sodium salt monohydrate). Luciferase activity was then measured using a ViewLux CCD imager (PerkinElmer), with an average exposure time of 2-30 seconds (2X binning, medium/high gain).

| Compound | activity change, negative = inhibition [%] | Potency |
| --- | --- | --- |
| CC(=O)Nc1cccc(-c2nc3ccccc3s2)c1C | -10.4 |  |
| Nc1ccccc1C(=O)Nc1cccc(C(=O)O)c1 | -2.97 |  |
| COc1ccc2nc(NC(=O)c3ccc(S(=O)(=O)N4CCCC(C)C4)cc3)sc2c1 (stereo not given) | -0.118 |  |
| COc1ccc(C(=O)Nc2ccccc2C(=O)N/N=C/c2ccc(O)c(OC)c2)cc1 |  | 11 nM (active) |
| Cc1cccc(C(=O)Nc2ccc(-c3nc4ccccc4s3)cc2Cl)c1 | 8.15 |  |
| COc1ccc2nc(NC(=O)Cc3cccs3)sc2c1 | -18.1 |  |
| O=C(Nc1ccccc1C(=O)O)c1cc(S(=O)(=O)Nc2cccc(F)c2)ccc1Cl | -17.3 |  |
| COc1ccc2nc(NC(=O)c3ccc([N+](=O)[O-])o3)sc2c1 |  | 9800 nM (active) |
| O=C(Nc1ccccc1C(=O)O)c1cc(S(=O)(=O)NCc2ccccc2)ccc1Cl | -17.5 |  |
| O=C(Nc1ccccc1C(=O)O)c1cccc(NC(=O)c2ccc(Br)o2)c1 | -16.6 |  |
| O=C(O)c1cccc(NC(=O)c2cccc(S(=O)(=O)N3CCCCC3)c2)c1 | -2.55 |  |
| O=C(O)c1ccc(NC(=O)c2ccccc2NC(=O)c2ccccc2Cl)cc1 | -9.72 |  |
| Cc1ccccc1C(=O)Nc1cccc(C(=O)Nc2ccccc2C(=O)O)c1 | -7.54 |  |
| O=C(O)c1cccc(NC(=O)c2ccc(COc3ccc(Cl)cc3)cc2)c1 | 7.3 |  |
| Nc1ccc2nc(-c3ccccc3)sc2c1 |  | 2190 nM (active) |
| Cc1ccc2sc(-c3ccc(NC(=O)c4cc(-n5cnnc5)ccc4Cl)cc3)nc2c1 | 43.4 |  |
| Cc1c(NC(=O)c2cc(-n3cnnc3)ccc2Cl)cccc1-c1nc2ccccc2s1 | -8.49 |  |
| Cc1c(NS(C)(=O)=O)cccc1-c1nc2ccccc2s1 | 4.59 |  |
| c1ccc2sc(-c3ccc4c(c3)OCO4)nc2c1 |  | 4910 nM (active) |
| O=C(Nc1c(Cl)cc(Cl)cc1-c1nc2ccccc2s1)c1ccc(Br)o1 |  | 13800 nM (active) |

| Compound | activity change, negative = inhibition [%] | Potency |
| --- | --- | --- |
| CCn1c(C)nc2cc(-c3nc4n(n3)Cc3ccccc3-4)ccc21 |  | 155 nM (active) |
| O=C(COC(=O)c1ccccc1[N+](=O)[O-])c1ccc2c(c1)OCO2 |  | 61.9 nM (active) |
| O=C(Nc1ccccc1C(=O)O)c1cccc(NC(=O)c2ccco2)c1 | -15.2 |  |
| O=C(O)c1cccc(NC(=O)c2ccccc2NC(=O)c2ccccc2F)c1 | -13.8 |  |
| O=C(Nc1ccccc1C(=O)O)c1ccc(NC(=O)C2CC2)cc1 |  | 7790 nM (active) |
| COc1ccc(-c2nc3ccccc3s2)cc1O |  | 2460 nM (active) |
| O=C(O)c1ccc(NC(=O)c2ccccc2NC(=O)c2cccc(Br)c2)cc1 | -13.3 |  |
| O=C(Nc1ccccc1C(=O)Nc1ccccc1C(=O)O)c1ccccc1 | -4.17 |  |
| COc1ccc2nc(NC(=O)c3cccc(S(=O)(=O)N4CCOCC4)c3)sc2c1 | 16.6 |  |
| Cc1ccc(C(=O)Nc2cccc(C(=O)O)c2)cc1S(=O)(=O)N1CCCC1 | -19.5 |  |
| O=C(Nc1cccc(-c2nc3ccccc3s2)c1)c1cc(-n2cnnc2)ccc1Cl | 12.7 |  |
| O=C(O)c1ccccc1NC(=O)c1ccccc1Nc1ccccc1 | -3.26 |  |
| CN(C)S(=O)(=O)c1ccc(C(=O)Nc2ccccc2C(=O)O)cc1 | -6.75 |  |
| O=C(Nc1ccccc1C(=O)O)c1cccc(S(=O)(=O)Nc2ccc(Br)cc2)c1 | 3.86 |  |
| Nc1ccccc1-c1nc2ccccc2s1 | -13.3 |  |
| CC(=O)Oc1ccc(C(=O)Nc2ccccc2C(=O)Nc2cccc(C(=O)O)c2)cc1 | -11.8 |  |
| COc1ccc2nc(NC(=O)CCc3ccc(OC)c(OC)c3)sc2c1 | -13.7 |  |
| Cc1ccc(C(=O)O/N=C(\N)c2ccccn2)cc1 |  | 61.9 nM (active) |
| COc1ccc2nc(NC(=O)C3CCN(S(=O)(=O)c4cccnc4)CC3)sc2c1 | 26.7 |  |
| O=C(O)c1cccc(NC(=O)c2cccc(S(=O)(=O)N3CCc4ccccc4C3)c2)c1 | -8.2 |  |
